In the supplement of paper PMC7695840:
Structures can show the parent of a compound that is named as a salt.

What was measured:
[1] = test system: Staphylococcus aureus MW2 delta-mecA (mecA-); experiment: normalized GFP fluorescence (growth of mecA- strain) (fraction of control range); higher = more growth of mecA- strain; settings: compound concentration: 150 uM; cefoxitin: subinhibitory; fluorescent label: GFP
Outline: (§1)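 Two pre-induced S. aureus MW2 strains, one with the gene labeled by DsRed and one lacking it labeled by GFP, were mixed 1:1 in LB with a subinhibitory antibiotic dose set daily. The mix went at 5 µL/well onto 150 μM compound (1.5% DMSO) in 1536-well plates, single replicate, and grew unshaken 20 h at 37 °C, 90% humidity. DsRed (540/590) and GFP (485/520) values were scaled per plate between single-strain control medians, and plates with high untreated ratios or rows with DsRed/GFP >10 were left out.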

[2] = test system: Staphylococcus aureus MW2 (mecA+); experiment: normalized DsRed fluorescence (growth of mecA+ strain) (fraction of control range); higher = more growth of mecA+ strain; settings: compound concentration: 150 uM; cefoxitin: subinhibitory; fluorescent label: DsRed
Outline: as §1

Row | Compound | normalized GFP fluorescence [1] | normalized DsRed fluorescence [2]
1 | CCCC(C)(COC(N)=O)COC(=O)NC(C)C (stereo not drawn) | 0.54 | 1.05
2 | CCCN1C[C@H](CSC)C[C@@H]2c3cccc4[nH]cc(c34)C[C@H]21 [Pergolide mesylate] | 0.105 | 1.03
3 | O=P1(N(CCCl)CCCl)NCCCO1 (stereo not drawn) | 0.58 | 0.629
4 | NC(=O)C[S+]([O-])C(c1ccccc1)c1ccccc1 (stereo not drawn) | 0.716 | 0.558
5 | CC(C)N(CCNC(=O)CN1CCCC1=O)C(C)C [Pramiracetam] | 0.568 | 0.402
6 | CCN(C(C)=O)c1cccc(-c2ccnc3c(C#N)cnn23)c1 | 0.782 | 0.598
7 | COc1ccc(OC)c(C(O)C(C)N)c1 (stereo not drawn) | 0.864 | 0.526
8 | CCCC(C)C1(CC)C(=O)NC(=S)NC1=O (stereo not drawn) | 0.288 | 0.518
9 | CN1[C@@H]2CC[C@H]1C[C@@H](OC(=O)[C@H](CO)c1ccccc1)C2 | 0.693 | 0.664
10 | CC[C@@H](c1cccc(O)c1)[C@@H](C)CN(C)C | 0.313 | 0.724
11 | CNC(C)(C)Cc1ccccc1 | 0.75 | 0.831
12 | N[C@@H](Cc1ccc(N(CCCl)CCCl)cc1)C(=O)O | 0.309 | 0.612
13 | CCC1(c2ccc(N)cc2)CCC(=O)NC1=O (stereo not drawn) | 0.425 | 0.946
14 | CC(C)C[C@H]1C(=O)N2CCC[C@H]2[C@]2(O)O[C@](NC(=O)[C@@H]3C=C4c5cccc6[nH]c(Br)c(c56)C[C@H]4N(C)C3)(C(C)C)C(=O)N12 | 0.246 | 1.03
15 | CC(C)[N+](C)(CCC(C(N)=O)(c1ccccc1)c1ccccc1)C(C)C | 0.202 | 0.447
16 | CN(C)C(=O)Oc1ccc[n+](C)c1 | 0.22 | 0.58
17 | Nc1ccncc1 | 0.334 | 0.715

Row | Compound | normalized GFP fluorescence [1] | normalized DsRed fluorescence [2]
18 | C[C@]12CC[C@H]3[C@@H](CCC4=CC(=O)CC[C@@]43C)[C@@H]1CC[C@@H]2O | 0.501 | 0.506
19 | CNc1ccc(C(=O)CC(O)CCC(C)C2OC(=O)CC(O)CC(=O)CC(O)CC(O)CC(O)CC(O)CC3(O)CC(O)C(C(=O)OC)C(CC(O[C@@H]4O[C@H](C)[C@@H](O)[C@H](N)[C@@H]4O)/C=C/C=C/C=C/C=C/C=C/C=C/C=C/C2C)O3)cc1.COC(=O)C1C(O)CC2(O)CC(O)CC(O)CC(O)CC(O)CC(=O)CC(O)CC(=O)OC(C(C)CCC(O)CC(=O)c3ccc(N)cc3)C(C)/C=C/C=C/C=C/C=C/C=C/C=C/C=C/C(O[C@@H]3O[C@H](C)[C@@H](O)[C@H](N)[C@@H]3O)CC1O2 (stereo partly drawn) | 0.675 | 0.626
20 | CC(C)N(CCC(C(N)=O)(c1ccccc1)c1ccccn1)C(C)C (stereo not drawn) | 0.541 | 0.697
21 | NC(=O)C[S@@+]([O-])C(c1ccccc1)c1ccccc1 | 0.234 | 1.11
22 | C[C@]12CCC(=O)C(O)=C1CC[C@@H]1[C@@H]2CC[C@]2(C)C(=O)CC[C@@H]12 [Formestane] | 0.477 | 0.7
23 | C#C[C@]1(O)C=C[C@H]2[C@@H]3CCC4=CC(=O)CC[C@@H]4[C@H]3CC[C@@]21CC [Gestodene] | 0.342 | 0.279
24 | O=c1n(Cl)c(=O)n(Cl)c(=O)n1Cl | 0.337 | 0.35
25 | C[C@H]1CNCCc2ccc(Cl)cc21 [Lorcaserin HCl] | 0.467 | 0.636
26 | Cn1c(CCCC(=O)O)nc2cc(N(CCCl)CCCl)ccc21 [Bendamustine HCL] | 0.659 | 0.83
27 | O=C(O[C@H]1C[C@H]2CC[C@@H](C1)[N+]21CCCC1)C(O)(c1ccccc1)c1ccccc1 [Trospium chloride (Sanctura)] | 0.723 | 0.453
28 | C=CCN1CC[C@]23c4c5ccc(O)c4O[C@H]2C(=O)CC[C@@]3(O)[C@H]1C5 | 0.642 | 0.643
29 | CO[C@]12C[C@@H](COC(=O)c3cncc(Br)c3)CN(C)[C@@H]1Cc1cn(C)c3cccc2c13 | 0.411 | 0.751
30 | CC[C@H](C)[C@H]1O[C@]2(C=C[C@@H]1C)C[C@@H]1C[C@@H](C/C=C(\C)[C@@H](O[C@H]3C[C@H](OC)[C@@H](O[C@H]4C[C@H](OC)[C@@H](O)[C@H](C)O4)[C@H](C)O3)[C@@H](C)/C=C/C=C3\CO[C@@H]4[C@H](O)C(C)=C[C@@H](C(=O)O1)[C@]34O)O2.CO[C@H]1C[C@H](O[C@H]2[C@H](C)O[C@@H](O[C@@H]3/C(C)=C/C[C@@H]4C[C@@H](C[C@]5(C=C[C@H](C)[C@@H](C(C)C)O5)O4)OC(=O)[C@@H]4C=C(C)[C@@H](O)[C@H]5OC/C(=C\C=C\[C@@H]3C)[C@]54O)C[C@@H]2OC)O[C@@H](C)[C@@H]1O | 0.294 | 0.502
31 | CC(C)C[C@H](CN)CC(=O)O | 0.412 | 0.571
32 | CN(C)C(=O)Oc1cccc([N+](C)(C)C)c1 | 0.41 | 1.1
33 | C[C@@H]1O[C@@H](O[C@@H]2C=C3CC[C@@H]4[C@H](CC[C@]5(C)[C@@H](c6ccc(=O)oc6)CC[C@]45O)[C@@]3(C)CC2)[C@H](O)[C@H](O)[C@H]1O | 0.198 | 0.926
34 | C#C[C@]1(O)CC[C@H]2[C@@H]3CCC4=CC(=O)CC[C@]4(C)[C@H]3CC[C@@]21C | 0.473 | 0.916
